According to PubChem BioAssay AID1159580 (chemical genetic matrix, 2015):
Out of some 5,500 compounds screened, about 2,000 (36%) were called active. About 18% were inconclusive and are not listed. The list shows a part of the results. Unmarked numbers belong to inactive results. Rule as the data show it: active = normalized growth mostly below about 0.91 (no sharp cut-off); inconclusive = no clear call, values can overlap the other calls; inactive = mostly above about 0.92.

Test: chemical genetic growth profiling, strain panel (AID 1159580);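 also: tested at 20 µM; growth read once vehicle control cultures reached saturation at 30 °C; 1 = growth at the plate median or of vehicle wells; lower values mean less growth of the strain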
Settings: growth OD

SMILES: Oc1c(I)cc(I)c2cccnc12
- normalized growth (S. cerevisiae deletion strains, locus YJL187C, strain SWE1, stronger effect = lower value): 0.0737 (active)
- normalized growth (S. cerevisiae deletion strains, locus YJR043C, strain POL32, stronger effect = lower value): 0.08 (active)
- normalized growth (S. cerevisiae deletion strains, locus YJR066W, strain TOR1, stronger effect = lower value): 0.106 (active)
- normalized growth (S. cerevisiae deletion strains, locus YKL009W, strain mrt4, stronger effect = lower value): 0.274 (active)
- normalized growth (S. cerevisiae deletion strains, locus YKL068W, stronger effect = lower value): 0.479 (active)
- normalized growth (S. cerevisiae deletion strains, locus YKL085W, strain MDH1 (second series), stronger effect = lower value): 0.253 (active)
- normalized growth (S. cerevisiae deletion strains, locus YKL085W, strain MDH1, stronger effect = lower value): 0.253 (active)
- normalized growth (S. cerevisiae deletion strains, locus YKL160W, strain elf1, stronger effect = lower value): 0.0775 (active)
- normalized growth (S. cerevisiae deletion strains, locus YKL190W, strain CNB1, stronger effect = lower value): 0.0667 (active)
- normalized growth (S. cerevisiae deletion strains, locus YKR001C, strain vps1, stronger effect = lower value): 0.1 (active)
- normalized growth (S. cerevisiae deletion strains, locus YKR026C, strain gcn3, stronger effect = lower value): 0.0967 (active)
- normalized growth (S. cerevisiae deletion strains, locus YKR091W, strain srl3, stronger effect = lower value): 0.129 (active)
- normalized growth (S. cerevisiae deletion strains, locus YLL001W, strain dnm1, stronger effect = lower value): 0.085 (active)
- normalized growth (S. cerevisiae deletion strains, locus YLL026W, stronger effect = lower value): 0.652 (active)
- normalized growth (S. cerevisiae deletion strains, locus YLL041C, strain sdh2, stronger effect = lower value): 0.083 (active)
- normalized growth (S. cerevisiae deletion strains, locus YLR027C, strain aat2, stronger effect = lower value): 0.0875 (active)
- normalized growth (S. cerevisiae deletion strains, locus YLR039C, strain RIC1, stronger effect = lower value): 0.156 (active)
- normalized growth (S. cerevisiae deletion strains, locus YLR058C, strain SHM2, stronger effect = lower value): 0.0693 (active)
- normalized growth (S. cerevisiae deletion strains, locus YLR102C, strain apc9, stronger effect = lower value): 0.0939 (active)
- normalized growth (S. cerevisiae deletion strains, locus YLR113W, strain HOG1, stronger effect = lower value): 0.128 (active)
- normalized growth (S. cerevisiae deletion strains, locus YLR221C, strain rsa3, stronger effect = lower value): 0.118 (active)
- normalized growth (S. cerevisiae deletion strains, locus YLR258W, strain gsy2, stronger effect = lower value): 0.0729 (active)
- normalized growth (S. cerevisiae deletion strains, locus YLR262C, strain YPT6 (second series), stronger effect = lower value): 0.109 (active)
- normalized growth (S. cerevisiae deletion strains, locus YLR262C, strain YPT6, stronger effect = lower value): 0.184 (active)
- normalized growth (S. cerevisiae deletion strains, locus YLR268W, strain sec22, stronger effect = lower value): 0.104 (active)
- normalized growth (S. cerevisiae deletion strains, locus YLR320W, strain mms22, stronger effect = lower value): 0.111 (active)
- normalized growth (S. cerevisiae deletion strains, locus YLR330W, strain CHS5, stronger effect = lower value): 0.0767 (active)
- normalized growth (S. cerevisiae deletion strains, locus YLR342W, strain FKS1 (second series), stronger effect = lower value): 0.0828 (active)
- normalized growth (S. cerevisiae deletion strains, locus YLR342W, strain FKS1, stronger effect = lower value): 0.0814 (active)
- normalized growth (S. cerevisiae deletion strains, locus YLR357W, strain rsc2, stronger effect = lower value): 0.178 (active)
- normalized growth (S. cerevisiae deletion strains, locus YLR370C, strain arc18, stronger effect = lower value): 0.0851 (active)
- normalized growth (S. cerevisiae deletion strains, locus YLR371W, strain rom2, stronger effect = lower value): 0.137 (active)
- normalized growth (S. cerevisiae deletion strains, locus YLR384C, strain iki3, stronger effect = lower value): 0.0849 (active)
- normalized growth (S. cerevisiae deletion strains, locus YLR418C, strain cdc73, stronger effect = lower value): 0.16 (active)
- normalized growth (S. cerevisiae deletion strains, locus YML016C, strain PPZ1, stronger effect = lower value): 0.0635 (active)
- normalized growth (S. cerevisiae deletion strains, locus YML032C, strain rad52, stronger effect = lower value): 0.115 (active)
- normalized growth (S. cerevisiae deletion strains, locus YML120C, strain ndi1, stronger effect = lower value): 0.0935 (active)
- normalized growth (S. cerevisiae deletion strains, locus YML124C, strain tub3, stronger effect = lower value): 0.0977 (active)
- normalized growth (S. cerevisiae deletion strains, locus YMR058W, strain fet3, stronger effect = lower value): 0.0746 (active)
- normalized growth (S. cerevisiae deletion strains, locus YMR078C, strain ctf18, stronger effect = lower value): 0.11 (active)
- normalized growth (S. cerevisiae deletion strains, locus YMR125W, strain sto1, stronger effect = lower value): 0.112 (active)
- normalized growth (S. cerevisiae deletion strains, locus YMR129W, stronger effect = lower value): 0.256 (active)
- normalized growth (S. cerevisiae deletion strains, locus YMR205C, strain PFK2, stronger effect = lower value): 0.108 (active)
- normalized growth (S. cerevisiae deletion strains, locus YMR223W, strain ubp8, stronger effect = lower value): 0.108 (active)
- normalized growth (S. cerevisiae deletion strains, locus YMR231W, strain pep5, stronger effect = lower value): 0.105 (active)
- normalized growth (S. cerevisiae deletion strains, locus YMR307W, strain GAS1, stronger effect = lower value): 0.145 (active)
- normalized growth (S. cerevisiae deletion strains, locus YNL067W, strain RPL9B, stronger effect = lower value): 0.0655 (active)
- normalized growth (S. cerevisiae deletion strains, locus YNL071W, strain lat1, stronger effect = lower value): 0.236 (active)
- normalized growth (S. cerevisiae deletion strains, locus YNL183C, strain NPR1, stronger effect = lower value): 0.103 (active)
- normalized growth (S. cerevisiae deletion strains, locus YNL209W, strain ssb2, stronger effect = lower value): 0.0737 (active)
- normalized growth (S. cerevisiae deletion strains, locus YNL233W, strain BNI4, stronger effect = lower value): 0.073 (active)
- normalized growth (S. cerevisiae deletion strains, locus YNL248C, strain rpa49, stronger effect = lower value): 0.11 (active)
- normalized growth (S. cerevisiae deletion strains, locus YNL250W, strain rad50, stronger effect = lower value): 0.0949 (active)
- normalized growth (S. cerevisiae deletion strains, locus YNL271C, strain bni1, stronger effect = lower value): 0.177 (active)
- normalized growth (S. cerevisiae deletion strains, locus YNL298W, strain CLA4, stronger effect = lower value): 0.271 (active)
- normalized growth (S. cerevisiae deletion strains, locus YNL307C, strain MCK1, stronger effect = lower value): 0.115 (active)
- normalized growth (S. cerevisiae deletion strains, locus YNL322C, strain KRE1 (second series), stronger effect = lower value): 0.128 (active)
- normalized growth (S. cerevisiae deletion strains, locus YNL322C, strain KRE1, stronger effect = lower value): 0.0647 (active)
- normalized growth (S. cerevisiae deletion strains, locus YNR049C, strain mso1, stronger effect = lower value): 0.0812 (active)
- normalized growth (S. cerevisiae deletion strains, locus YNR052C, strain pop2, stronger effect = lower value): 0.0966 (active)
- normalized growth (S. cerevisiae deletion strains, locus YOL012C, strain htz1): 0.333
- normalized growth (S. cerevisiae deletion strains, locus YOL147C, strain pex11, stronger effect = lower value): 0.0953 (active)
- normalized growth (S. cerevisiae deletion strains, locus YOR001W, strain rrp6, stronger effect = lower value): 0.21 (active)
- normalized growth (S. cerevisiae deletion strains, locus YOR061W, strain CKA2, stronger effect = lower value): 0.0666 (active)
- normalized growth (S. cerevisiae deletion strains, locus YOR069W, strain VPS5, stronger effect = lower value): 0.0731 (active)
- normalized growth (S. cerevisiae deletion strains, locus YOR070C, strain gyp1, stronger effect = lower value): 0.575 (active)
- normalized growth (S. cerevisiae deletion strains, locus YOR080W, strain dia2, stronger effect = lower value): 0.09 (active)
- normalized growth (S. cerevisiae deletion strains, locus YOR083W, strain WHI5, stronger effect = lower value): 0.112 (active)
- normalized growth (S. cerevisiae deletion strains, locus YOR106W, strain vam3, stronger effect = lower value): 0.0906 (active)
- normalized growth (S. cerevisiae deletion strains, locus YOR136W, strain idh2, stronger effect = lower value): 0.156 (active)
- normalized growth (S. cerevisiae deletion strains, locus YOR144C, strain elg1, stronger effect = lower value): 0.0898 (active)
- normalized growth (S. cerevisiae deletion strains, locus YOR184W, strain ser1, stronger effect = lower value): 0.133 (active)
- normalized growth (S. cerevisiae deletion strains, locus YOR231W, strain MKK1, stronger effect = lower value): 0.14 (active)
- normalized growth (S. cerevisiae deletion strains, locus YOR265W, strain rbl2, stronger effect = lower value): 0.0593 (active)
- normalized growth (S. cerevisiae deletion strains, locus YOR270C, strain vph1, stronger effect = lower value): 0.129 (active)
- normalized growth (S. cerevisiae deletion strains, locus YOR290C, strain snf2, stronger effect = lower value): 0.0939 (active)
- normalized growth (S. cerevisiae deletion strains, locus YOR316C, strain cot1, stronger effect = lower value): 0.0886 (active)
- normalized growth (S. cerevisiae deletion strains, locus YPL051W, strain arl3, stronger effect = lower value): 0.0895 (active)
- normalized growth (S. cerevisiae deletion strains, locus YPL078C, strain atp4, stronger effect = lower value): 0.0936 (active)
- normalized growth (S. cerevisiae deletion strains, locus YPL106C, strain sse1, stronger effect = lower value): 0.16 (active)
- normalized growth (S. cerevisiae deletion strains, locus YPL240C, strain hsp82, stronger effect = lower value): 0.0764 (active)
- normalized growth (S. cerevisiae deletion strains, locus YPL256C, strain CLN2, stronger effect = lower value): 0.15 (active)
- normalized growth (S. cerevisiae deletion strains, locus YPR119W, strain clb2, stronger effect = lower value): 0.0998 (active)
- normalized growth (S. cerevisiae deletion strains, locus YPR141C, strain kar3, stronger effect = lower value): 0.235 (active)
- normalized growth (S. cerevisiae deletion strains, locus YPR163C, strain tif3, stronger effect = lower value): 0.107 (active)
- normalized growth (S. cerevisiae deletion strains, locus YPR167C, strain met16, stronger effect = lower value): 0.103 (active)
- normalized growth (S. cerevisiae deletion strains, strain wtn01, stronger effect = lower value): 0.116 (active)
- normalized growth (S. cerevisiae strains, strain wild type, stronger effect = lower value): 0.0715 (active)
